Laboratory results: PubChem BioAssay AID743269 (The Scripps Research Institute Molecular Screening Center, 2014)
Several values for one entry are separate records, joined by “and”; a condition that tells them apart may be missing. Equal values may be shown once. Screen size: about 370,000 compounds; about 2,400 (0.65%) were called active.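 The calls were made as follows: active = inhibition above the screen-wide mean plus 3 SD (cut at about 13% in these data); inactive = the rest.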 The entries come from a sample that favours actives as a whole. The source holds several records for some structures; these can differ, active in one and inactive in another.

Each molecule was assayed on HIV-1 integrase (with human LEDGF/p75) (assay: blockers of LEDGF/p75-dependent integrase strand transfer – biochemical, TR-FRET, high throughput, primary screen (AID 743269;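 also: signal is the Cy5 over europium emission ratio at 671 and 618 nm; 0% = plate median of compound wells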)). Conditions: TR-FRET IN-LEDGF/p75 DNA integration, Eu/Cy5; at 3.7 µM; stronger effect = higher value.

Row | SMILES | inhibition
1 | CC(C)(C)c1ccc(CSc2nnc(-c3cccs3)o2)cc1 | -0.85% (inactive)
2 | Cn1ccc(=Nc2ccc(NC(=O)c3ccc(N=c4ccn(C)c5ccc([N+](=O)[O-])cc45)cc3)cc2)cc1 | 19.9% (active)
3 | CC(C(=O)Nc1ccc(S(=O)(=O)N2CCCC2)cc1)N(C)Cc1ccc(F)cc1 (configuration not stated) | -5.41% (inactive)
4 | c1coc(CCNc2ncnc3ccc(-c4ccc5c(c4)OCO5)cc23)c1 | 2.41% (inactive)
5 | COc1cc(NC(=O)COC(=O)c2cnc(C)cn2)c(C)cc1[N+](=O)[O-] | -1.79% (inactive)
6 | CCOC(=O)C1(Cc2ccccc2)CCN(Cc2cn(C(C)=O)c3ccccc23)CC1 | -1.3% (inactive)
7 | CCCC[C@H](C(=O)N(CC)c1ccccc1)[C@@H](O)c1ccc2ccccc2c1 | -3.33% (inactive)
8 | C[C@@H]1COc2cccc(N3CCCC3)c2S(=O)(=O)N1C | -1.59% (inactive)
9 | Oc1ccc(N=Cc2sc3ccccc3c2Cl)cc1 | 27.5% (active)
10 | Cc1ccc(Cn2cc(CN3[C@@H](CC(C)C)COc4ccc(Cl)cc4S3(=O)=O)nn2)cc1 | 1.01% (inactive)
11 | CCCCCN1CCCCC(NC(=O)C(C)CCC)C1=O (configuration not stated) | -0.51% (inactive)
12 | CCN(CC)S(=O)(=O)c1cc(C(=O)Nc2ccccn2)ccc1C | 1.24% (inactive)
13 | O=C(CSc1nnc(COc2ccccc2)n1Cc1ccco1)c1ccc2ccccc2c1 | 1.68% (inactive)
14 | COc1ccc(CN2C(=O)N3Cc4cc(OC)ccc4C3CS2(=O)=O)cc1 (configuration not stated) | 0.03% (inactive)
15 | Oc1c(CN2CCOCC2)ccc(CN2CCOCC2)c1O | 58% (active)
16 | O=S(=O)(Nc1ccc(O)c2ccccc12)c1ccc(OC(F)(F)F)cc1 | 16.5% (active)
17 | O=C(Nc1ccccc1C(=O)N1CCCCC1)c1ccco1 | 6.1% (inactive)
18 | FC(F)(F)c1cccc(NC(=S)OC2CCC23CCC(c2ccccc2)CC3)c1 (configuration not stated) | 2.54% (inactive)
19 | O=C(CC(Cc1ccccc1)C(=O)O)NCCc1ccc2c(c1)OCO2 (configuration not stated) | -1.84% (inactive)
20 | COc1ccc(-n2nc(C(=O)NCC(=O)N3CCCCCC3)c3ccccc3c2=O)cc1Cl | -4.29% (inactive)
21 | Cc1cc([N+](=O)[O-])c(NC2CCCCC2)c([N+](=O)[O-])c1 | 0.17% (inactive)
22 | Cc1cc2c(c(=O)n1Cc1ccco1)C(c1ccccc1)C(C#N)=C(N)O2 (configuration not stated) | 42.2% (active)
23 | Cc1ccc(-n2c(COc3ccccc3)nnc2SCC(=O)Nc2ccc3c(c2)OCCO3)cc1 | -2.45% (inactive)
24 | COC(=O)CC1CCc2cc(C)cc(C(CC(C)C)NC(=O)[C@H](CC(C)C)NC(=O)OCc3ccccc3)c2O1 (some centres not stated) | -0.18% (inactive)

Row | SMILES | inhibition
25 | O=C(NNC(=O)c1ccccc1O)c1ccccc1O | 27.2% (active)
26 | CC1(C(=O)NS(=O)(=O)c2ccc(C#N)cc2)CCN1C(=O)c1ccc(C2CCCCC2)cc1 (configuration not stated) | -1.93% (inactive)
27 | CCOc1ccc(CN2CCN(Cc3ccc(C)o3)CC2CCO)cc1 (configuration not stated) | -3.16% (inactive)
28 | Cc1ccc(-n2c(SCC(=O)Nc3ccc(S(=O)(=O)Nc4nccs4)cc3)nnc2-c2ccccn2)cc1 | -3.23% (inactive)
29 | OC(c1ccccc1)C(CN1CCOCC1)c1ccccc1 (configuration not stated) | 2.05% (inactive)
30 | CO/N=C(\C(=O)N[C@@H]1C(=O)N2C(C(=O)O)=C(COC(C)=O)CS[C@H]12)c1csc(N)n1 (stereo in doubt) | 14.1% (active) and 6.2% (inactive) and 17.6% (active)
31 | CCc1cc2c(NC3CCCC3)ncnc2s1 | -1.83% (inactive)
32 | COc1ccccc1C(=O)NC1CCCCN(C(C)C)C1=O (configuration not stated) | -1.35% (inactive)
33 | CCOC(=O)c1ccc(Nc2cc3ccccc3c(=O)[nH]2)cc1 | 15.5% (active)
34 | CC[C@@H](CCC(=O)N(c1ccccc1)c1ccccc1)C1CC1 | -0.47% (inactive)
35 | O=S1(=O)c2c(cccc2N2CCSCC2)Oc2ccccc2CN1Cc1cn(Cc2ccc(F)cc2)nn1 | -4.35% (inactive)
36 | C=C1c2c(Cl)ccc(O)c2C(O)=C2C(=O)[C@]3(O)C(O)=C(C(N)=O)C(=O)[C@@H](N(C)C)[C@@H]3[C@@H](O)C12 (some centres not stated) | 68% (active)
37 | CCC[C@H]1C(=O)CC[C@@]23CCCN2C(=O)CCC[C@@H]13 | 0.78% (inactive)
38 | CN1C[C@]2(C=C3CCCCC3n3c(=O)n(-c4ccccc4)c(=O)n32)N=C1NC(=O)c1ccccc1 (some centres not stated) | 0.62% (inactive)
39 | COCCCNC(=O)C[C@H]1C[C@@]2(C(=O)OC)C(=C[C@H](C(C)(C)C)O[C@@H]2C)N(Cc2ccc(Cl)cc2Cl)C1=O | 2.76% (inactive)
40 | NNc1cccc(C=Cc2ccccc2)cc1=O | 29.3% (active)
41 | C=CCN1C(=O)[C@@H](CC(=O)N2CCN(C(=O)OCC)CC2)[C@]2(C(=O)OCC)CCCCC/C=C/12 | -0.68% (inactive)
42 | Cc1cc(NS(=O)(=O)c2ccc(NC(=O)CSc3nnc(-c4ccc(C(C)(C)C)cc4)n3Cc3ccco3)cc2)nc(C)n1 | 2.06% (inactive)
43 | CCCCNC(=O)C[C@H]1C(=O)N(Cc2ccc(OC)cc2)C2=CCCC[C@@]21C(=O)OCC | -5.02% (inactive)
44 | CCN(CC)CCCC(C)n1c2nc(=O)[nH]c(=O)c-2nc2cc(Cl)ccc21 (configuration not stated) | 19.5% (active)
45 | COc1ccc(CSc2nnc(-c3cccc(C)c3)n2C)cc1 | 1.05% (inactive)
46 | O=C(c1cccc(N2CCCC2=O)c1)N1CCOCC1 | -4.51% (inactive)
47 | COc1cc(-c2nnc(NC(=O)C3=COCCO3)o2)cc(OC)c1OC | 5.65% (inactive)
